Screening data deposited in PubChem by National Center for Advancing Translational Sciences (NCATS).
Pf growth 96h: P. falciparum growth inhibition at 96 hour, primary screen for plastid delayed-death inhibitors | actives 6.9% (n = 320,000) | P. falciparum luciferase reporter growth, 96 h | Potency, µM (top dose mostly 28.7 µM), actives largely listed as inhibitors
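Readout is luminescence from an integrated firefly luciferase in P. falciparum. Red cells, 2% hematocrit and 0.05% parasitemia final, were cultured with compound through two parasite generations (96 hours) at 37 C, 5% CO2.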
Pf growth 48h: P. falciparum growth inhibition at 48 hours (one generation); P. falciparum luciferase growth in erythrocytes, 48 h; Potency, µM (highest dose often 28.7 µM), actives largely listed as inhibitors; AID 504832; actives 5.9% (n = 310,000)
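Luciferase-expressing parasites in RBCs, 2% Hct / 0.1% parasitemia final; RPMI 1640 + 0.5% Albumax; 37 C, 5% CO2, one generation; luminescence read-out, lower signal = inhibition.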
HCV inhibitor: inhibitors of hepatitis C virus infection; Huh7.5.1 HCVcc-Cre infection, luciferase reporter, 44 h; Potency, µM (doses to about 41.8 µM), usual class: inhibitors; actives 3.4% (n = 340,000); AID 651820
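Compounds are dispensed onto cells plated 4 h earlier at 1,000 per well, with HCVcc-Cre virus (about 0.5 moi) added next. Following 44 h of culture, luminescent signal is measured for 15 sec after 15 min with substrate at room temperature.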
AMA1-RON2 inh: disrupts binding of P. falciparum AMA1 to RON2 | actives 0.2% (n = 360,000) | Potency, µM (highest dose often 58.2 µM), most hits filed as inhibitors | AlphaScreen AMA1-biotinylated RON2 peptide binding; further: nearly all actives have a fitted effect of over 45% in size
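AMA1 (3D7) with his tag at 25 nM final met compounds first, then biotinylated RON2 peptide at 25 nM; detection used donor plus acceptor beads, 10 µg/mL apiece, read by AlphaScreen after 30 min at room temperature.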
Numbers stand for hits; . = inactive; ? = inconclusive; / = no result given; [ ] = another dose, or the depositor's remark. Rows were chosen to be rich in hits. Some 11% of all compounds tested hit in one or more screens of this group. The call rests on the fitted dose curve; in most records, active means well fitted curve in the direction sought with a large enough effect; inconclusive means small, poorly fitted or top-dose-only effect, or another doubt; inactive means no such curve, though single readings can be large; an effect the other way counts as inactive or inconclusive.

SMILES	Pf growth 96h	Pf growth 48h	HCV inhibitor	AMA1-RON2 inh
O=c1c2ccccc2nc(COc2ccccc2)n1/N=C/c1cc([N+](=O)[O-])ccc1O	?	2.62µM	.	.
Cc1cccnc1NC1(C(F)(F)F)N=C(c2ccccc2)NC1=O (stereo not drawn)	.	.	.	.
CSc1cccc(NC(=O)C2CCCN(S(=O)(=O)c3cccs3)C2)c1 (stereo not drawn)	.	?	?	.
COc1ccc(SC[C@H](Cc2ccccc2)N2CC[C@@H](NC(=O)OCc3ccccc3)CCC2=O)cc1	?	7.4µM	?	.
Cc1cccc(Nc2nnc(SCC(=O)NCc3cccs3)s2)c1C	6.57µM	.	.	.
COc1ccc(N)cc1NC(=O)CN1CCCC1	0.12µM	.	.	.
O=C(Nc1ccc(Cl)c(Cl)c1)Nc1cc(C(=O)NC2CC2)ccc1Cl	?	13µM	?	/
CCOc1ccccc1C1NC(=O)CCC1[N+](=O)[O-] (stereo not drawn)	.	.	.	.
CCN1CCN(Cc2c(O)ccc3c2O/C(=C\c2ccc(C)cc2)C3=O)CC1	2.3µM	5.2µM	.	.
Cc1c(S(=O)(=O)N2CCN(C(c3ccccc3)c3ccccc3)CC2)c(=O)n(C)c(=O)n1C	2.3µM	1.7µM	.	.
COc1ccc(-c2cc(C(=O)Nc3c(C)nn(Cc4ccccc4Cl)c3C)no2)cc1OC	.	?	8.9µM	.
CCOC(=O)Cc1csc(NS(=O)(=O)c2ccc(Cl)cc2)n1	8.3µM	?	.	.
COc1ccccc1CN(Cc1cc2cc3c(cc2[nH]c1=O)OCCO3)Cc1nnnn1Cc1ccco1	1µM	?	.	.
COc1ccccc1NC(=O)Cc1noc(CSc2cc(C)c3ccccc3n2)n1	.	.	11.2µM	.
NC(=O)CSc1nc2ccccc2c(=O)n1Cc1ccccc1	.	.	.	.
COc1ccc(C2SCCN2C(=S)Nc2ccc(F)cc2)cc1 (stereo not drawn)	?	?	.	.
N#CC1=C(N)Oc2n[nH]c(-c3cccnc3)c2C1c1ccc([N+](=O)[O-])o1 (stereo not drawn)	?	.	.	.
CCC(c1nnnn1CCOC)N1CCN(c2cccc(C(F)(F)F)c2)CC1 (stereo not drawn)	2.3µM	?	.	.
COc1ccc(OC)c(-c2cc(C(=O)N/N=C(\C)c3cccnc3)c3ccccc3n2)c1	.	1.47µM	.	.
CCCn1c(/C=C/c2cc[n+](C)cc2)nc2ccccc21	13µM	?	.	.
COc1ccc(COC(=O)C2CCN(C(=O)c3ccc(Cl)cc3)CC2)cc1F	.	.	.	.
CCCS(=O)(=O)NC(=O)C1(C)CCN(C(=O)c2cccc(C)c2C)C1 (stereo not drawn)	/	/	/	.
Cc1cc2c3c(c1)C1(C(=O)N3C(C)(C)CC2C)C(C#N)=C(N)OC2=C1C(=O)CC(C)(C)C2 (stereo not drawn)	?	12µM	.	.
COc1ccc(CN2CCc3ccc(NC(=O)CCc4ccccc4OC)cc3C2)c(O)c1	.	2.1µM	8.9µM	.
CCN(CC)S(=O)(=O)c1ccc(O)c(NC(=O)COc2ccc(S(=O)(=O)N3CCOCC3)cc2)c1	/	/	.	.[11.6 µM]
SMILES	Pf growth 96h	Pf growth 48h	HCV inhibitor	AMA1-RON2 inh
CN(C)/C=C/C(=O)c1ccc(Br)cc1	.	.	.	.
CC1Cc2ccccc2N1C(=O)CSc1nc2c(c(=O)n(C)c(=O)n2C)n1Cc1ccccc1 (stereo not drawn)	.	5.9µM	3.5µM	.
CN1CN(C)c2cccc3cccc1c23	4.15µM	?	.	.
CC(CCc1ccc(O)cc1)NC1C2CC3CC(C2)CC1C3 (stereo not drawn)	.	13µM	.	.
CCc1noc(C)c1C(=O)Nc1cccc2ncccc12	?	.	.	.
O=C(Cc1c(F)cccc1Cl)OCC(=O)c1ccc[nH]1	/	/	.	.
COc1cc(/C=C(/C#N)C(=O)Nc2ccccc2)ccc1OCc1ccc(C(=O)O)cc1	.	.	.	.
COc1ccc(/C=N/NC(=O)CSc2nnc(CCCc3ccc(OC)c(C)c3)o2)cc1	.[5.75 µM]	?	.	.
O=C1CC(C(=O)O)C2(CCCC2)O1 (stereo not drawn)	/	/	.	.
CCOc1ccccc1OCCCC(=O)Nc1sccc1C(N)=O	?	12µM	?	.[11.6 µM]
Fc1ccc(/C=N/NC(=S)Nc2ccc(Cl)cc2Cl)cc1	2.1µM	.	?	.
Cc1nc(-c2ccc(C(=O)Nc3cccc(F)c3)cc2)cs1	.	.	3.5µM	.
COc1ccc(N2CCN(c3nccs3)CC2)cc1	.	.	.	.
Nc1nnnn1/N=C/c1ccccn1	6.6µM	.	.	.
CCOC(=O)C1=C(C)N=C2SC(C)C(=O)N2C1c1ccc(OCC)c(OCC)c1 (stereo not drawn)	.	12µM	.	.
CC(C)c1ccc2oc(=O)cc(CN3CCN(c4ccccc4)CC3)c2c1	?	13µM	.	.
Cc1ccc(C)c(OCCC(=O)OCc2csc(CC(=O)Nc3ccccc3C)n2)c1	?	11.7µM	.	.
COc1ccc(N(CC(=O)NCc2ccc(Cl)cc2)S(=O)(=O)c2c(C)noc2C)cc1	8.3µM	?	.	.
CC(NC(=O)c1ccc(Cl)c(S(=O)(=O)N2CCCCCC2)c1)c1cccnc1 (stereo not drawn)	?	11.7µM	12.6µM	.
CC/C(=N\N=C1\SC(C)C(=O)N1Cc1ccco1)c1ccccc1 (stereo not drawn)	.	?	.	.[2.32 µM]
O=C(CSc1nnc2ccccn12)NNC(=O)c1ccc(Br)cc1	?	.	.	.
O=C(O)CCCN1C(=O)/C(=C\C(Cl)=C\c2ccccc2)SC1=S	?	9.3µM	?	.
COc1cccc(CN2CCc3ccc(NC(=O)CCc4ccc(C)cc4)cc3C2)c1O	?	?	11µM	.
Cc1nc(NC(=O)c2ccccc2)sc1-c1csc(NCc2ccco2)n1	?	5.9µM	?	.
CCCn1c(N)c(N(CCOC)C(=O)c2ccc(-c3ccc(Cl)cc3)o2)c(=O)[nH]c1=O	.	?	.	.
SMILES	Pf growth 96h	Pf growth 48h	HCV inhibitor	AMA1-RON2 inh
Cc1ccc(-c2cc(C(=O)OCn3nnc4ccccc4c3=O)c3ccccc3n2)cc1	.	.	.	.
CCOc1ccc(S(=O)(=O)N2CCCC(C(=O)N3CCCC3)C2)cc1 (stereo not drawn)	.	.	.	.
OCCNCC12CC3CC(CC(C3)C1)C2	?	.	.	.
Cn1nnc(NCc2cc(Br)ccc2OCc2ccccc2F)n1	.	?	?	.
CCCCCNC(=O)Cn1c(=O)c2c(ncn2CC(C)C)n(Cc2ccccc2)c1=O	.	?	.	.
COC(=O)[C@@]12CCCN1[C@H](c1ccc(-c3ccccc3)cc1)[C@@H]1C(=O)N(C)C(=O)[C@@H]12	?	7.4µM	.	.
